BioA inh: blocks M. tuberculosis BioA enzyme activity; purified M. tuberculosis BioA enzyme, plate reader; inhibition, % at 9.99 µM; 0.096% of 360,000 active; AID 602481; in the data active means inhibition above about 40%
BJeLR lethal: BJeLR cell viability loss; BJeLR (HRASV12) viability, CellTiter-Glo ATP luminescence, 48 h; inhibition, % (test concentration not listed); 0.17% of 300,000 active; AID 1554; in the data active means inhibition above about 50%
MazEF act: activators of E. coli MazEF toxin-antitoxin RNase. 0.32% of 350,000 active. FAM/BHQ RNA-DNA oligo cleavage fluorescence, 5 h. AID 504720. activation, % at 20 µM; in the data active means activation above about 50%
Target sequence (P0AE70 whole entry, looked up): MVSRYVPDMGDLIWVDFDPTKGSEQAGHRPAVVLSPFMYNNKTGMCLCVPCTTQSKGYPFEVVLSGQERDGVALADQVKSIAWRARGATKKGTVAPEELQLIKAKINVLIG
Y pestis TopoI: blocks Yersinia pestis topoisomerase I activity | Y. pestis Topo-I cleavage product accumulation, plate reader | activity, % at 10 µM | 0.064% of 360,000 active | AID 504884; in the data active means activity above about 50%, passing the limit was not always enough
3CLpro inhibitor: SARS-CoV 3CLpro protease inhibition; P0C6X7; recombinant SARS-CoV 3CLpro, quenched FRET peptide cleavage; inhibition, % at 6 µM; 0.14% of 290,000 active; in the data active means inhibition above about 12%
PfHsp40 rescue: restores yeast growth despite PfHsp40 toxicity; 0.68% of 340,000 active; growth rescue, % at 12.5 µM; AID 504582; S. cerevisiae expressing PfHsp40, growth rescue, ATP luminescence; in the data active means growth rescue above about 28%, passing the limit was not always enough;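 further: yeast W303a lacking pdr1 and pdr3 grown in galactose medium; growth measured after three days at 30 °C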
* hit, by the source's call; · = no result shown. Shown are actives, neighbours in structure and some others; about 1.1% of the full set was active somewhere.

SMILES	BioA inh	BJeLR lethal	MazEF act	Y pestis TopoI	3CLpro inhibitor	PfHsp40 rescue
COc1ccc(C(=O)C2CCCN(C(=O)c3ccnn3C)C2)c(C)c1 (stereo not drawn)	7	-10	4	1	-2	-1
CC(C)c1ccc(NC(=O)C2Cc3c(-c4ccc5c(c4)OCO5)ccnc3O2)cc1 (stereo not drawn)	0	·	·	60*	·	·
C[C@@]12C(=O)Nc3ccc(F)cc3C(=O)N1[C@H]1c3ccccc3OC[C@@H]1[C@@H]2c1ccccc1	-1	·	-4	15	·	138*
CCOc1ccc(NC(=O)CNC(=O)c2nn(-c3ccc(OC)cc3)c(=O)c3ccccc23)cc1	-2	-4	73*	0	6	0
Cc1cc(C)c2cc(C#N)c(SCC(=O)Nc3cc(C)on3)nc2c1	-5	4	50	0	-1	-1
CCOCCOC(=O)c1[nH]c2c(c1C)C(=O)CC(c1cccs1)C2 (stereo not drawn)	-1	65*	7	6	0	1
O=[N+]([O-])c1ccc(NN=C(c2ccccc2)c2ccccc2)nc1	-2	·	-12	6	·	55*
Cc1ccc(-c2cnc3c(c2)C(=O)N([C@@H](C)CO)C[C@H](C)[C@@H](CN(C)C(=O)c2ccc(F)cc2)O3)cc1	2	·	·	·	·	·
CC1(C(=O)OCC(=O)Nc2ccc3ccccc3c2)CC1(Cl)Cl (stereo not drawn)	1	0	0	-6	2	46*
CN1CCN(C(=O)C[C@H]2CC[C@@H](NS(=O)(=O)c3cccc(F)c3)[C@H](CO)O2)CC1	-3	·	·	·	·	·
N/C(=N\OC(=O)c1ccc2ccccc2c1)c1ccccc1Cl	1	16	5	1	5	87*
COc1cc(CNCCc2c[nH]c3ccccc23)cc(OC)c1OC	0	·	-4	6	·	·
CCOC(=O)C1=C(O)c2ccccc2C(=O)/C1=C\c1ccc(C)cc1	-1	·	151*	-8	-2	1
O=C(Nc1ccccc1)c1nn(-c2ccccc2)c(=O)cc1C(F)(F)F	0	-4	381*	-5	-3	2
N#Cc1ccc(-c2ccccc2)nc1SCC(=O)c1cc2ccccc2oc1=O	-1	11	63*	-2	3	0
C[C@@H]1CN([C@@H](C)CO)C(=O)c2cccc(NC(=O)C3CCCCC3)c2O[C@H]1CN(C)S(=O)(=O)c1ccccc1	-3	·	·	·	·	·
COc1ccc(NC(=O)N(C)C[C@@H]2OCCCC[C@@H](C)Oc3ccc(NC(=O)CCCN(C)C)cc3C(=O)N([C@@H](C)CO)C[C@H]2C)cc1	-1	·	·	·	·	·
CCOc1ccc(S(=O)(=O)n2cc(F)c(=O)[nH]c2=O)cc1[N+](=O)[O-]	3	0	0	1	2	1
COc1ccc(CCNC(=O)c2ccc(-c3ccc([N+](=O)[O-])cc3)o2)cc1OC	·	-4	59*	0	1	0
Oc1ccc(Nc2nc(-c3ccc(O)cc3)cs2)cc1	·	-16	78*	-23	-6	1
CCN1C(=S)SC(=O)C1=C1C=C(C)N(Cc2ccco2)C(C)=C1	1	7	-9	-20	2	3
COc1ccc(NC(=O)C(OC(=O)c2ccccc2)c2cccs2)cc1 (stereo not drawn)	0	·	·	·	·	·
Cc1nc2ccccc2c(=O)n1-c1cc([N+](=O)[O-])cc([N+](=O)[O-])c1	3	6	10	0	-5	-1
O=C(Nc1nnc(SCc2ccc(F)cc2)s1)c1ccccn1	·	11	-3	-5	6	161*
C[C@@H]1CN([C@@H](C)CO)C(=O)Cc2cc(NS(=O)(=O)c3cn(C)cn3)ccc2O[C@@H]1CN(C)Cc1ccc(Cl)c(Cl)c1	2	·	·	·	·	·
SMILES	BioA inh	BJeLR lethal	MazEF act	Y pestis TopoI	3CLpro inhibitor	PfHsp40 rescue
C[C@@H]1CCCCO[C@H](CN(C)Cc2ccc(C(=O)O)cc2)[C@@H](C)CN([C@@H](C)CO)C(=O)c2cc(NS(C)(=O)=O)ccc2O1	-1	·	·	·	·	·
O=C(/C=C/c1ccc([N+](=O)[O-])cc1)c1ccccc(=O)c1O	·	·	1	-7	·	0
Cc1ccc(O)c(C(=O)c2cc(C#N)c3nc4ccccc4n3c2)c1	·	13	90*	1	0	2
NC(=O)CN1C(=O)C(O)(CC(=O)c2ccccc2O)c2ccccc21 (stereo not drawn)	-2	-15	0	2	16*	-1
C[C@H]1CN([C@@H](C)CO)C(=O)c2cc(NC(=O)CCC(F)(F)F)ccc2O[C@@H]1CN(C)Cc1ccccc1	-2	·	·	·	·	·
O=Nc1c(-c2c(O)[nH]c3cc(Br)ccc23)[nH]c2ccccc12	-3	-4	55*	-9	1	1
Cc1ccc(C(=O)CC(=O)c2cccc(F)c2)c(O)c1	1	4	5	2	-3	396*
O=C1NC(Cc2ccccc2)c2nc3ccc(F)cc3c(=O)n2-c2cc3ccccc3cc21 (stereo not drawn)	-2	·	-27	66*	·	·
CCN(C(=O)CSc1nncn1-c1ccccc1)c1c(N)n(Cc2ccccc2)c(=O)[nH]c1=O	0	9	5	0	4	27*
O=C(NC1CCCC1)N[C@@H]1CC[C@@H](CC(=O)N2CCOCC2)O[C@H]1CO	-1	·	·	·	·	·
CCCCNc1nnc(SCC(=O)c2c(N)n(CCC)c(=O)[nH]c2=O)s1	0	·	7	-8	·	0
CC(C)(C)c1cc(C=C(C#N)C#N)cc(C(C)(C)C)c1O	2	·	-6	1	·	211*
CCOc1ccc(-n2nc3ccc(NC(=O)c4ccc5c(c4)OCCO5)cc3n2)cc1	·	9	59*	-13	4	0
Cc1ccccc1OCC(=O)N/N=C/c1cc2ccccc2nc1Cl	-1	7	-4	1	2	0
CCCN1CCCC[C@H]1C(=O)Nc1c(C)cccc1C	-3	3	2	7	·	43*
O=Cc1ccc(O)c2ncccc12	0	64*	0	-2	4	628*
COc1ccccc1NC(=S)NNC(=O)c1ccccc1	3	2	1	1	-5	29*
Cc1ccccc1C(=O)NNC(=S)NC(=O)c1ccccc1	·	-4	9	-3	-2	169*
CS(=O)(=O)c1ccc(NCC2CCCO2)c([N+](=O)[O-])c1 (stereo not drawn)	1	-5	1	-9	-1	-1
CC12CC3(C)CC(C)(C1)CC(NC(=O)N1CCCC1)(C2)C3	1	3	4	20	1	310*
CC(C)CCn1c(COc2ccccc2)n[nH]c1=S	-3	2	8	0	-2	1
CCOc1ccc(Nc2nc(N)nc(CCl)n2)cc1	0	99*	-2	2	-1	-1
CN(C)CC(=O)N[C@@H]1CC[C@@H](CCNC(=O)Nc2ccc(F)cc2)O[C@@H]1CO	1	·	·	·	·	·
Cc1[nH]c2ccccc2c1/C=C/c1nc2ccccc2c(=O)n1-c1ccc([N+](=O)[O-])cc1	·	-11	589*	-8	2	0
